Compounds with a hit are over-represented: about 3.5% of the library has one in this group of screens.
GPR151 ag: human GPR151 activation; Q8TDV0; activation, % at 11.2 µM; 650,000 compounds, 1% hits; PathHunter beta-arrestin GPR151 cells, luminescence; in the data active = activation above about 4.9%;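 note: 0% = median of compound wells and 100% = cells with positive control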
FBW7 activator: human FBW7 E3 ligase activation, primary screen; AID 1259310; normalized activity (activation), % at 26.1 µM; 650,000 compounds, 0.13% hits; AlphaScreen FBW7–phospho-cyclin E peptide binding, activator screen; in the data active = normalized activity above about 1.9%;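 note: purified mutant Fbw7 with reduced substrate affinity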
MITF inh: inhibitors of human MITF; 650,000 compounds, 0.91% hits; inhibition, % at 2.6 µM; O75030; AlphaScreen MITF homodimerization, bead proximity signal; AID 1259374; in the data active = inhibition above about 50%;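 note: 0% = vehicle wells with protein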
TEAD-YAP inh: TEAD-YAP interaction inhibition; 640,000 compounds, 1.4% hits; inhibition, % at 9.12 µM; HEK-TIYL cells, TEAD-Gal4/YAP UAS-luciferase luminescence; in the data active = inhibition above about 32%;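 note: 0% = median of test compound wells and 100% = reference inhibitor wells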
GPR151 conf act: human GPR151 activation, confirmation screen | shares compounds with GPR151 ag | GPR151 PathHunter beta-arrestin cells, luminescence, 90 min; % of EA-reagent control over plate median | activation, % at 11.2 µM | 6,700 tested, under 10 active | AID 1508609;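 active = mean percent activation across replicates above the confirmation screen cutoff of 4.91%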
GPR119 counter: counter-screen for GPR151 activators: effect on human GPR119. shares compounds with GPR151 ag. GPR119 PathHunter beta-arrestin cells, luminescence, 90 min; 0 = compound-well median, 100 = enzyme-acceptor control. activation, % at 11.2 µM. 6,700 compounds, 0.3% hits;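 active = mean percent activation in the counterscreen above 29.09%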;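 note: counterscreen on off-target GPR119 to flag nonselective hits from the GPR151 activator screen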
Target sequence (Q8TDV5 whole entry, looked up): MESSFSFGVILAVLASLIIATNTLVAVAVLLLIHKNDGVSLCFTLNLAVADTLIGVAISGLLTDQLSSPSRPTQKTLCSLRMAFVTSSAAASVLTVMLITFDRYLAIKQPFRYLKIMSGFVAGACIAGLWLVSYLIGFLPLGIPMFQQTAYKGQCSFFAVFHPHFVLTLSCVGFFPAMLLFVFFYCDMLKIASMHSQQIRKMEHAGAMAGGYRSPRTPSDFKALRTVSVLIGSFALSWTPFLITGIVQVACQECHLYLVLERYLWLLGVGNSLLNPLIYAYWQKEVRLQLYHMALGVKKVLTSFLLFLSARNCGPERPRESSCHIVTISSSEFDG
Active calls of the source: *; / = no result shown.

SMILES	GPR151 ag	FBW7 activator	MITF inh	TEAD-YAP inh	GPR151 conf act	GPR119 counter
O=C(C1CCN(Cc2ccccc2F)CC1)N1CCc2ccccc2C1	-1	0	49	6	/	/
c1csc(C(c2nnnn2C2CCCCC2)N2CCCC2)c1 (stereo unspecified)	0	0	9	0	/	/
O=C(O)c1cc(NCc2cccc(Br)c2)ccc1N1CCOCC1	-1	0	-7	3	/	/
CCOc1ccc2nc(NC3=NC(C)(C)CC(C)=N3)nc(C)c2c1	-1	0	-1	28	/	/
COc1ccccc1C(=O)Oc1coc(CSc2nc(C)cs2)cc1=O	7.5*	0	-13	10	-1	-5
O=C(NCCc1ccccc1)C1CC(=O)N(c2ccc(Br)cc2)C1 (stereo unspecified)	5.5*	0	13	1	1	-7
COC(=O)CSc1nnc(C)n1-c1ccc(N(C)C)cc1	5.6*	0	-18	1	0	4
COCCNc1ccc2ncc(-c3cccc(N(C)C)c3)n2n1	0	-1	10	16	/	/
N#CC1=C(N)Oc2cc(Nc3ccccc3)ccc2C1c1cccnc1 (stereo unspecified)	0	0	9	5	/	/
Cc1ccc(N2C(=O)/C(=C/c3ccc(Cl)cc3)C=C2c2ccccc2)c(C)c1	1	0	22	-6	/	/
Cc1cccc(C)c1NC(=O)CCC(=O)O	20*	0	5	2	0	-10
COc1ccc(CC(=O)N2N=C(c3cccnc3)CC2(O)C(F)(F)F)cc1 (stereo unspecified)	4.9*	1	2	25	1	10
Cc1ccc(/C=C2/SC(=S)N(CC(=O)Nc3ccccc3O)C2=O)cc1	7.3*	0	8	-3	1	-4
COC(=O)c1ccc[n+](CC(=O)c2ccc(Br)cc2)c1	6.2*	0	0	-1	0	1
O=C(Nc1cccnc1)c1ccc2c(c1)C(=O)N(C1CCCCC1)C2=O	-1	0	-4	-6	/	/
O=C(COc1ccc(Cl)cc1Cl)N/N=C/c1cccc(O)c1	1	0	11	6	/	/
CSc1ccc(C2N=C(c3ccccc3)NO2)cc1 (stereo unspecified)	0	0	1	-60	/	/
Cc1c(NC(=O)C(C)N2C(=O)C3C4CCC(C4)C3C2=O)ccc(Br)c1Cl (stereo unspecified)	13*	1	14	3	0	2
Cc1cc2c(cc1S(=O)(=O)N(C)c1ccc(Br)cc1)OCC(=O)N2	10*	0	14	2	1	4
O=C1c2ccccc2C(=O)N1c1ccc(N2C(=O)c3ccccc3C2=O)c(Cl)c1	-1	0	2	1	/	/
O=C(OCc1nc2ccccc2s1)c1ccccc1	6.7*	0	-14	-1	0	-8
Cc1cc(C)n(CC(C)N2CCC(n3nccc3NC(=O)CC(C)C)CC2)n1 (stereo unspecified)	0	0	-5	-3	/	/
COc1ccccc1C(=O)Nc1nnc(S(=O)(=O)N2CCOCC2)s1	7.9*	0	-2	-7	1	4
CCC(=O)N=c1sc2cc(F)cc(F)c2n1C	8.1*	0	12	2	0	-3
CC[n+]1c(/C=C2\Sc3cc(NC(C)=O)ccc3N2C)ccc2ccccc21	0	0	13	10	/	/
SMILES	GPR151 ag	FBW7 activator	MITF inh	TEAD-YAP inh	GPR151 conf act	GPR119 counter
Cc1cccc(OCC(=O)Nc2nnc(S(=O)(=O)N3CCc4ccccc43)s2)c1	6.1*	0	-4	-2	0	-6
Cc1nc(SCC(=O)N(C)C2CCS(=O)(=O)C2)c2c3c(sc2n1)CCC3 (stereo unspecified)	1	0	14	-8	/	/
O=[N+]([O-])c1cnc(Nc2ccc(S(=O)(=O)Nc3nccs3)cc2)c([N+](=O)[O-])c1	1	0	9	0	/	/
COc1cccc(C2=CC(c3ccc(OC(F)F)cc3)n3ncnc3N2)c1 (stereo unspecified)	-1	1	3	-52	/	/
CCc1ccc(NC(=O)c2ccc(NCc3ccccc3OC)c([N+](=O)[O-])c2)cc1	0	0	4	1	/	/
CCC(C)C(NC(=O)c1ccccc1NC(=O)c1ccccc1)C(=O)N1CCOCC1 (stereo unspecified)	9.8*	0	6	-7	-1	-2
O=C1N[C@@H](Cc2c[nH]c3ccccc23)C(=O)N2CCN(C(=O)Oc3ccc(F)cc3)C[C@H]12	14*	0	-18	-11	0	26
Brc1ccc2nc(-c3c[nH]c4ccccc34)cn2c1	7.1*	0	2	-29	0	-8
O=C(Cn1ccc([N+](=O)[O-])n1)NCc1cccnc1	8.9*	0	4	14	-1	-6
Cc1ccc(C(=O)NC(C(=O)O)C(C)C)cc1 (stereo unspecified)	7.8*	0	9	9	0	-3
CN(C)CCCNc1nc(-c2ccc(Cl)cc2)cs1	0	0	9	-35	/	/
O=C(NC1(Cc2ccccc2)N=C2C=CC=CN2C1=O)c1ccccc1 (stereo unspecified)	0	0	6	-4	/	/
CCCC(=O)Nc1cccc(Oc2ccc3c(c2)C(=O)NC3=O)c1	6.0*	0	-9	-4	-1	-8
CC(SCc1ccccc1)C(=O)NCc1cccnc1 (stereo unspecified)	8.0*	0	5	-5	-1	-9
CCCCCCNc1nc(Nc2ccc([N+](=O)[O-])cc2)nc(N2CCCC2)n1	0	0	-3	-1	/	/
CC(=O)Nc1ccc(S(=O)(=O)N(C)CCOCc2ccccc2)cc1	5.4*	1	25	8	0	-6
CC1(C(=O)NNC(=O)Nc2cccc([N+](=O)[O-])c2)CC1(Cl)Cl (stereo unspecified)	6.4*	0	7	1	0	-1
CC(C)(C)C(=O)CN1CCN(c2ccc(F)cc2)CC1	-2	0	-11	-6	/	/
CCOC(=O)CN(C)C1CCC(=O)N(Cc2ccc(C)cc2)CC1 (stereo unspecified)	1	0	-6	-2	/	/
O=C(CCC1(Cc2ccc3c(c2)OCO3)CCC(=O)N1)NCc1cnn(-c2ccccc2)n1 (stereo unspecified)	7.1*	0	2	10	1	6
Cc1ccc(N2C(=O)/C(=C/c3ccc(N4CCOCC4)o3)C(=O)NC2=S)c(C)c1	-1	0	21	-9	/	/
COc1ccc(Cc2nnc(SCC(=O)Nc3ccccc3OC)n2-n2cccc2)cc1	11*	0	3	17	-1	-18
Cc1cc(C(=O)N/N=C/c2ccccc2F)n[nH]1	9.8*	0	5	-45	-1	-9
c1ccc(Nc2nc(Nc3ccc(-n4ccnc4)cc3)nc3c2ncn3-c2ccccc2)cc1	3	0	8	20	/	/
CCC(=O)N1CCc2cc(S(=O)(=O)Nc3ccc(Cl)cc3)ccc21	0	0	4	11	/	/
O=C(Nc1ncc(Cc2ccc(Cl)cc2Cl)s1)c1ccc(Cl)cc1	5.7*	0	-12	-4	1	-6
CCOc1cc(C(=O)NCc2ccccc2)ccc1OC	14*	0	-6	1	0	-8
Cc1ccc(N2CC(NC(=O)NCc3ccco3)CC2=O)cc1C (stereo unspecified)	5.8*	1	1	6	1	-1

Source: PubChem
